# High-throughput results: PubChem BioAssay, National Center for Advancing Translational Sciences (NCATS)
# Only some compounds are listed: those with a hit (about 5.7% of all), similar ones and a draw of the others.
# NPSR antag: qHTS Assay for Antagonists of the Neuropeptide S Receptor: cAMP Signal Transduction; AID 1461, 2008; Potency, µM (doses to about 38.3 µM), inactives show at the highest dose activity change, negative = inhibition, most hits filed as inhibitors; CHO-NPSR cells, cAMP TR-FRET, antagonist mode; Q6W5P4; actives 1% (n = 220,000); also: nearly all actives have a fitted effect of over 50% in size
# Target sequence (Q6W5P4 whole entry, looked up): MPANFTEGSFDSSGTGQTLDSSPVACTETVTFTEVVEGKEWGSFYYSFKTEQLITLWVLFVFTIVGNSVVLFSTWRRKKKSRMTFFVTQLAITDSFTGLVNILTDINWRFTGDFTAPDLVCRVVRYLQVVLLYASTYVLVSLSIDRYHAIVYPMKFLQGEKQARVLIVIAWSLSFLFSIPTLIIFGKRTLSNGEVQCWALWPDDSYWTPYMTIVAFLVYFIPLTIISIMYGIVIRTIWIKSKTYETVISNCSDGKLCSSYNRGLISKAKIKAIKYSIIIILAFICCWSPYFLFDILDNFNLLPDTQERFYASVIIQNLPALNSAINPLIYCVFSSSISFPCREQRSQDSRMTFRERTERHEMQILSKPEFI
# VP16 counter: VP16 counterscreen qHTS for inhibitors of ROR gamma transcriptional activity; Drosophila S2 Gal4-VP16 UAS-luciferase, luminescence, 20 h; Potency, µM (highest dose often 53.6 µM), inactives show at the highest dose activity, negative = inhibition, usual class: inhibitors; actives 3.5% (n = 310,000);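 also: Gal4-VP16 expression switched on by copper sulfate through the metallothionein promoter; nearly all actives have a fitted effect of over 50% in size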
# B2AR arrestin: qHTS assay of beta-arrestin-biased ligands of beta2-adrenergic receptor; Beta-2 adrenergic receptor (Homo sapiens), P07550; beta-arrestin recruitment to beta2AR, cell-based reporter; Potency, µM (titrated, usually from 46.1 µM), for the others: at the top dose activation, usual class: activators; actives 0.02% (n = 330,000); AID 492947, 2010;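 also: 0% = DMSO controls and full agonism = EC100 isoproterenol or metaproterenol; nearly all actives have a fitted effect of over 65% in size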
# RORgamma inh: qHTS for inhibitors of ROR gamma transcriptional activity; Nuclear receptor ROR-gamma (Mus musculus), P51450; AID 2551, 2010; actives 5.4% (n = 310,000); Potency, µM (top dose mostly 53.6 µM), inactives show at the highest dose activity change, negative = inhibition, usual class: inhibitors; Drosophila S2 Gal4-RORgamma UAS-luciferase reporter, 20 h; also: nearly all actives have a fitted effect of over 60% in size
#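 Schneider cells (Drosophila), stable Gal4 DBD–ROR gamma + UAS-luc; 1 hr cmpd preincubation; Cu2+ induction 700 uM final; 20 hr ambient; luminescence.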
# * = called active by the depositor; ? = inconclusive; . = no result shown; ! = not active in a repeat; [ ] = remark or other dose. Calls follow the shape of the dose curve; as a rule, active = well fitted curve in the direction sought with a large enough effect; inconclusive = small, poorly fitted or top-dose-only effect, or another doubt; inactive = no such curve, though single readings can be large; an effect the other way counts as inactive or inconclusive. Unless noted, % is scaled to controls: 0 for no effect and ±100 for the full control effect; potency is read from the fitted curve at half-maximal effect.
SMILES,NPSR antag,VP16 counter,B2AR arrestin,RORgamma inh
CCOc1ccccc1NC(=O)NCCc1c[nH]c2ccccc12,.,4.3%,-0.4%,34.6%
NC(=S)N/N=C1\CCOc2ccc(Cl)cc21,?,8.91µM*,5.6%,3.16µM*
O=[N+]([O-])c1cc2c(cc1/C=N/n1c(-c3ccccn3)n[nH]c1=S)OCO2,-11.7%,-2.3%,0.1%,-15.8%[10 µM]
O=c1cc(-c2ccc(F)cc2F)[nH]c2ccc(F)cc12,.,-6.9%[96.6 µM],.,38.2%[96.6 µM]
Fc1ccc(-c2n[nH]c(=S)c3ccccc23)cc1,-2.9%,15.8µM*,-0.1%,7.08µM*
CC(=O)NCCc1nc2cc(NC(=O)COc3ccc(C)cc3)ccc2n1C,.,1.3%,-0.1%,29.6%
COc1cccc(/C=N/NC(=O)CC(C)O)c1OC/C=C/c1ccccc1 (stereo unspecified),.,15.8µM*,-0.8%,11.2µM*
CCOc1ccc(-c2c[n+]3c(n2-c2ccccc2)CCCCC3)cc1,18.1%,3.55µM*,0.1%,?
O=[N+]([O-])c1ccc(N/N=C\c2cccn2-c2ccccc2)nc1,-25.2%[46.1 µM],?,-0.6%,2.51µM*
Cc1ccc(C2CC2c2n[nH]c(=S)n2-c2ccc(C)cc2)cc1 (stereo unspecified),-19.1%[46.1 µM],5.62µM*,-0.5%,3.16µM*
Cc1ccc2c(c1)Cc1nc3ccccc3nc1-2,1.0%,14.1µM*,0.1%,10µM*
CC(=O)OCCn1c2nc(=O)[nH]c(=O)c-2nc2cc(C)c(C)cc21,51.6%,7.3%,-0.8%,-14.7%
O=C(/C=C/c1ccco1)NC(=S)Nc1cccc(-c2nc3ccccc3o2)c1,1.58µM*,12.6µM*,-1.0%,2.24µM*
Cc1ccc(N(C)C(=O)N2CCN(S(=O)(=O)c3ccc(C)c(C)c3)CC2)cc1,-23.0%[46.1 µM],11.3%,-0.1%,-3.4%
COc1ccc(NC(=O)N2CCCC3(CCN(C(=O)c4cnccn4)CC3)C2)cc1,.,3.6%,.,-3.2%
CC(C)C[C@H](NC(=O)CNC(=O)[C@@H]1CCCN1C(=O)[C@H](CCCNC(=N)N)NC(=O)[C@H](CC(=O)O)NC(=O)[C@@H](NC(=O)[C@H](CC(N)=O)NC(=O)[C@@H](NC(=O)[C@H](CC(=O)O)NC(=O)CNC(=O)[C@@H](NC(=O)[C@@H](NC(=O)[C@H](C)NC(=O)[C@@H](N)CCC(N)=O)[C@@H](C)O)C(C)C)C(C)C)[C@@H](C)O)C(=O)N[C@@H](CC(C)C)C(=O)N[C@@H](CC(=O)O)C(=O)N[C@@H](CC(C)C)C(=O)N[C@@H](CCCCN)C(=O)O,.,-9.6%,.,12.5%
CCCCC1CN2C(CCC(C)C2c2ccc(Br)cc2)C(=O)O1 (stereo unspecified),.,1.0%[10 µM],.,5.2%[10 µM]
COC(=O)[C@@]1(Cc2ccc(OC)cc2)[C@H]2c3cc(C(=O)N4CCCC4)n(CCc4c[nH]c5cc(F)ccc45)c3C[C@H]2CN1C(=O)c1ccccc1,.,1.0%,.,23.9%
c1ccc2sc(SSc3nc4ccccc4s3)nc2c1,.,?,.,12.6µM*
COC(=O)N[C@@H](c1ccc(Br)cc1)C(C(=O)OC)C(=O)OC,.,9.9%,.,0.5%
c1ccc(Nc2nc(-c3ccoc3)nc3ccccc23)cc1,.,-11.5%,.,?
O=C1CN(C(=O)c2cc3ccccc3oc2=O)C(c2ccc(F)cc2)c2cc(Br)ccc2N1 (stereo unspecified),-20.4%,-12.7%,0.2%,?
O=c1c2cc3c(nc2[nH]c(=S)n1-c1ccccc1)CCCC3,?,?,0.2%,2.51µM*
COc1ccc2[nH]cc(CCNC(=S)NCCc3ccccc3)c2c1,-16.6%,-23.0%,-0.9%,11.2µM*
Cc1cc(C)c2c(=O)n(CC(=O)Nc3cccc(Cl)c3C)sc2n1,-4.0%,3.16µM*,-1.2%,?
SMILES,NPSR antag,VP16 counter,B2AR arrestin,RORgamma inh
COc1ccc(NC(=S)NCc2ccc(S(N)(=O)=O)cc2)cc1OC,1.1%,-3.5%,0.1%,-2.2%
CN(C)S(=O)(=O)c1ccc(Cl)c(C(=O)Nc2cccc3ncccc23)c1,.,0.7%,0.0%,21.2%
CCn1c(COc2ccccc2C)nnc1SCC(=O)CC(=O)Nc1ccccc1OC,-14.7%[46.1 µM],12.6µM*,0.3%,10µM*
COc1ccccc1Nc1nc(N)nc(CSC(=S)N2CCN(c3ccccc3)CC2)n1,-12.1%,6.5%,0.1%,-44.6%
O=C(CCCSc1ccccc1)Nc1nc(-c2ccccn2)cs1,-16.2%[46.1 µM],?,0.1%,10µM*
Cc1ccc(/C=N/Nc2nncc(-c3ccccc3)n2)o1,-8.4%,12.6µM*,0.1%,8.91µM*
